Structures are written as SMILES. Results filed as inconclusive are left out. The source made the active and inactive calls. Calls come from the whole dose curve; as a rule, active = well fitted cell-killing curve with a large enough effect in the repeat runs; inconclusive = weak or mixed curves, or effect the other way; inactive = flat fitted curve, though single readings scatter. Where a SMILES comes first, the peptide text is derived from it. [ ]: non-standard residue; d: D form. pGlu = O=C1CC[C@@H](C(=O)O)N1
% is set by controls: 0 for no effect and ±100 for the full control effect.

A short description of this assay: qHTS assay to identify small molecule antagonists of the estrogen receptor alpha (ER-alpha) signaling pathway using the BG1 cell line in the presence of 0.1 nM 17-beta-estradiol - cell viability counter screen (AID 1259241). Note: nearly all actives have a fitted effect of over 40% in size. The settings on record: VM7Luc4E2 (BG1) viability, CellTiter-Fluor protease, 22 h, 0.1 nM estradiol agonist added; series mostly up to 92.4 µM. An excerpt: National Center for Advancing Translational Sciences [NCATS]
NIH Chemical Genomics Center [NCGC]
U.S. Environmental Protection Agency [EPA]
National Institutes of Environmental Health Sciences [NIEHS]
National Toxicology Program [NTP]
U.S. Food and Drug Administration [FDA]
Estrogen receptor (ER), a member of the nuclear hormone receptor plays an important role in development, metabolic homeostasis and reproduction. Two subtypes of ER, ER-alpha and ER-beta, have similar expression patterns with some uniqueness in both types. Endocrine disrupting chemicals (EDCs) and their interactions with steroid hormone receptors like ER causes disruption of normal endocrine function. Therefore, it is important to understand the effect of environmental chemicals in ER signaling pathway. For identifying ER antagonists, VM7Luc4E2 cell line was used to screen against Tox21 compound libraries.
VM7Luc4E2 cell line (provided by Denison MS, University of California) endogenously express full-length ER-alpha and is stably transfected with a plasmid containing four estrogen responsive elements (ERE) upstream of a luciferase reporter gene. The current screening for identification of ER-alpha inhibitors against Tox21 compound libraries used lower concentration (0.1 nM) of 17beta-Estradiol as a stimulator. The cytotoxicity of the Tox21 compound libraries against VM7Luc4E2 cell line was tested by measuring live-cell protease activity using CellTiter-Fluor assay in the same wells.
Tox21 Assay Protocol Summary:
VM7Luc4E2 cells were cultured in phenol red free assay medium containing 10% charcoal stripped FBS for 5 days prior to the assay. The cells were dispensed at 4,000 cells/well in 4 uL of assay medium into white wall/solid-bottom 1536-well plates (Corning Life Sciences, Corning, NY) using a Multidrop Combi (ThermoFisher Scientific, Waltham, MA) dispenser. After the assay plates were incubated at 37C and 5% CO2 for 24 hr, 23 nL of compounds dissolved in DMSO, positive controls or DMSO only was transferred to the assay plates by a Pintool station (Kalypsys, San Diego, CA). The transfer of compounds was followed by the addition of 1 uL of 0.1 nM (final concentration) agonist (17beta-Estradiol)/assay medium using a Flying Reagent Dispenser (FRD, Aurora Discovery, San Diego, CA). The plates were incubated at 37C and 5% CO2 for 22 hr. For cytotoxicity assay, 1 uL of CellTiter-Fluor reagent (Promega Corporation, Madison, WI) was added to each well using the FRD and after 30 min incubation at 37C and 5% CO2, The fluorescence intensity was measured using ViewLux plate reader (PerkinElmer, Shelton, CT).
Regarding `CCNS(=O)(=O)c1ccc(C)cc1`, the result was inactive.
Take `CCN(Cc1ccccc1)c1ccccc1`: the outcome was inactive.
On the same count and under the same terms, the entry for `CCOC(=O)OC(C)OC1=C(C(=O)Nc2ccccn2)N(C)S(=O)(=O)c2ccccc21` (stereo not given) is “inactive”; for `CCCCN(CCC(=O)OCC)C(C)=O` it is “inactive”.
In the case of `O=C(O)c1cc(C(=O)O)cc(C(=O)O)c1`, the result was inactive.
Same read-out and setting: in the case of `CC[N+](C)(CC)CCOC(=O)C1c2ccccc2Oc2ccccc21` it was “inactive”.
Turning to `NC(=O)N[C@@H](CCC(=O)O)C(=O)O`, the result was inactive.
Regarding `CN(C)C(=O)Oc1cccc([N+](C)(C)C)c1`, the outcome was inactive.
For `CC(C)C[C@@H](N)C(=O)O`, the activity change, negative = cytotoxicity was -0.157% [at 19 µM] (inactive).
In the case of `O=C(CO)[C@@H](O)[C@H](O)[C@@H](O)CO`, the result was inactive.
For the molecule `CC(C)(N)C#N`, the result was inactive.
On the same count and under the same terms, in the case of `O=C(O)CCCC[P+](c1ccccc1)(c1ccccc1)c1ccccc1` it was “inactive”; in that of `C[C@H]1C[C@H]2[C@@H]3CCC4=CC(=O)C=C[C@]4(C)[C@H]3C(=O)C[C@]2(C)[C@@]1(O)C(=O)CO`, “inactive”; in that of `CCOC(=O)C1=NOC(c2ccccc2)(c2ccccc2)C1`, “inactive”.
The same measure, in the same setting: the entry for `COCCOCC(OC)OC` is “inactive”; for `CC(COc1ccccc1)NN` (stereo not given) it is “inactive”; for `CC1(C)OC[C@@H](COC(=O)CCc2ccc(OC[C@@H](O)CNCCNC(=O)N3CCOCC3)cc2)O1` it is “inactive”.
Still for that read-out and setting: in the case of `COc1ccnc(CS(=O)c2nc3cc(OC(F)F)ccc3[nH]2)c1OC` (stereo not given) it was “inactive”; in that of `C=C(C)C(=O)OCC1CCCO1` (stereo not given), “inactive”; in that of `CCCC[N+](C)(CCCC)CCCC`, “inactive”.
`CC(=O)N1C[C@H](O)C[C@H]1C(=O)O`: the result was inactive.
Still for that read-out and setting: the entry for `CN(C)CCCN(C)CCCN(C)C` is “inactive”; for `CCN1CCOCC1` it is “inactive”; for `COc1cc(C(=O)OC(COCCC(C)C)CN2CCOCC2)cc(OC)c1OC` (stereo not given) it is “inactive”.
On the same count and under the same terms, the entry for `O=S(=O)(O)c1cccc2ccccc12` is “inactive”; for `COC(=O)C1=C(C)NC(C)=C(C(=O)OC(C)C)C1c1cccc2nonc12` (stereo not given) it is “inactive”.
On to `CC(=O)c1cnccn1`, for which the outcome was inactive.
The same measure, in the same setting: the entry for `CC[C@H]1OC(=O)[C@H](C)[C@@H](O[C@H]2C[C@@](C)(OC)[C@@H](O)[C@H](C)O2)[C@H](C)[C@@H](O[C@@H]2O[C@H](C)C[C@H](N(C)C)[C@H]2O)[C@](C)(OC)C[C@@H](C)C(=O)[C@H](C)[C@@H](O)[C@]1(C)O` is “inactive”; for `CCCOC(=O)CC` it is “inactive”.
Same read-out and setting: the entry for `C[N+]1(C)CCCC(OC(=O)C(O)(c2ccccc2)c2ccccc2)C1` (stereo not given) is “inactive”.
With `O=C(O)CNC(=O)c1ccccc1`, the result was inactive.
As to `CNC(=O)Nc1ccc(Cl)c(Cl)c1`, the outcome was inactive.
Turning to `CC(=O)NC(=O)c1ccccc1O`, the result was inactive.
Same read-out and setting: the entry for `C=COCC1CCC(COC=C)CC1` (stereo not given) is “inactive”.
The same measure, in the same setting: the entry for `FB(F)F` is “inactive”; for `CC(C)(C)c1ccc(-c2ccc(C(C)(C)C)cc2)cc1` it is “inactive”.
On the same count and under the same terms, the entry for `O=[N+]([O-])c1ccc(/C=N\O)o1` is “inactive”; for `CCNC(=O)[C@@H]1CCCN1C(=O)[C@H](CCCN=C(N)N)NC(=O)[C@H](CC(C)C)NC(=O)CNC(=O)[C@H](Cc1ccc(O)cc1)NC(=O)[C@H](CO)NC(=O)[C@H](Cc1c[nH]c2ccccc12)NC(=O)[C@H](Cc1cnc[nH]1)NC(=O)[C@@H]1CCC(=O)N1` ([pGlu]HWSYGLRP-NHEt) it is “inactive”.
Turning to `CC(=O)OCC(=O)[C@@]1(O)[C@H](C)C[C@H]2[C@@H]3CCC4=CC(=O)C=C[C@]4(C)[C@@]3(F)[C@@H](O)C[C@@]21C`, the outcome was inactive.
Consider `Nc1c2c(nc3c1CCC3)CCCC2`, for which the result was inactive.

Values taken from PubChem BioAssay (Tox21).
